# Myeloid diff MLP: promotes myeloid progenitor differentiation. actives 1% (n = 360,000). ER-HoxA9 myeloid progenitors, lysozyme-GFP differentiation, flow cytometry. calls only at 10 µM. AID 624256;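 active = normalized GFP-positive differentiation at or above the plate's own cutoff, the solvent-only control mean plus 3 SD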;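 also: cells exposed to compound for four days before flow analysis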
# CRFR2-BP antag: CRF-BP/CRF-R2 complex antagonism. inhibition, % at 11.8 µM. HEK293 CRF-R2/CRF-BP, CRF-induced calcium fluorescence. actives 0.59% (n = 350,000);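 active = inhibition of the ligand-induced calcium signal above about 50% at the single tested concentration, limit read from the data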
# Cardiac RTF inh: cardiac RTF calcium desensitization. P19429+P45379. IANBD-labeled cardiac RTF, Ca2+ fluorescence. inhibition, % at 7.15 µM. actives 0.12% (n = 340,000). AID 493244;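 active = inhibition above the mean inhibition of all tested compounds plus 3 SD, cut at about 17% in these data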;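 also: assay run at fixed EC70 calcium of 1.6 mM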
# cardiac RTF act: cardiac RTF calcium sensitization; P19429+P45379; IANBD-labeled TnC RTF fluorescence at EC20 calcium; 0% EC20 calcium, 100% full calcium; activation, % at 7.2 µM; actives 0.24% (n = 340,000);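 active = activation above the mean over all tested compounds plus 3 SD, cut at about 30% in these data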;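 also: rise in fluorescence read as greater calcium sensitivity of cardiac thin filaments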
# CRFR2-BP ag: CRF-BP/CRF-R2 complex agonism; HEK293 CRF-R2/CRF-BP, calcium dye fluorescence (FLIPR); percent of saturating CRF peptide response; activation, % at 13.2 µM; actives 0.46% (n = 350,000);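 active = activation of at least 50%, plus an integration ratio under a set limit after plate pattern correction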;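 also: plate controls were neutral control wells without compound for no effect and CRF at EC100 for full effect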
# Myeloid diff CP1: compounds promoting myeloid differentiation | ER-HoxA9 myeloid progenitors, GFP/Mac1 double-positive flow | shares compounds with Myeloid diff MLP | actives 2% (n = 2,300) | AID 651706 | calls only;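 active = share of green or green-and-red cells above 9 and 9% in run 1 or 4 and 3% in run 2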
# GFP autofluor: compound fluorescence in myeloid differentiation counter-screen; shares compounds with Myeloid diff MLP; actives 7.4% (n = 2,300); fluorescence response, % (no concentration beside the values); ER-HoxA9 myeloid progenitors, no estrogen, GFP autofluorescence flow cytometry; vehicle wells 0%, positive control 100%;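 active = over 5% cells positive for green fluorescent reporter, or over 2% positive for both it and APC stain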;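 also: range taken on the double positive population between DMSO and positive control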
# The depositor's hits bear a star; i = inactive; x = not tested or not shown; + = active, no number. The list is not random: actives were taken first. Their share in the collection is about 2.2%.
SMILES,Myeloid diff MLP,CRFR2-BP antag,Cardiac RTF inh,cardiac RTF act,CRFR2-BP ag,Myeloid diff CP1,GFP autofluor
NC(=O)Nc1ccc(Oc2c(F)c(F)c(F)c(F)c2F)cc1,i,-10,4,-3,4,i,0
COc1ccc2oc(C(=O)OCC(=O)N(C)CC(=O)Nc3ccc(F)cc3)c(C)c2c1,i,14,-18,4,-1,x,x
CCOc1ccc(S(=O)(=O)NCc2cccnc2)cc1C(C)C,i,30,-1,6,-1,x,x
CC(=O)C1=C(C)NC(SCC(=O)c2ccc(Cl)cc2)=C(C#N)C1CC(C)C (stereo not drawn),x,24,-1,0,0,x,x
CN1CCN(c2ccc(-c3cc(NC=O)c4ncc(-c5ccccc5)n4c3)cc2)CC1,i,x,x,x,x,i,3
COc1ccccc1N1CCN(S(=O)(=O)CC23CCC(CC2=O)C3(C)C)CC1 (stereo not drawn),i,-9,-7,5,1,i,0
CC1C(=O)N(Cc2cn(CCC3OCCCO3)nn2)CCS(=O)(=O)N1Cc1ccc(-c2ccccc2)cc1 (stereo not drawn),+,-12,x,x,-2,i,0
Cc1cccc(C(=O)N/N=C/c2ccc(OC3CSC3)cc2)c1,i,4,-14,-14,0,i,3
CCOC(=O)C1CCN(CCC(=O)Nc2ccccc2Cl)CC1,i,-14,3,-3,3,i,0
Nc1cc(OC(=O)c2ccc(F)cc2)nn1S(=O)(=O)c1ccc(F)cc1,i,2,1,6,-1,x,x
Cc1ccc(NC(=O)c2ccc(=O)[nH]c2)cc1S(=O)(=O)N1CCCCC1,i,-16,0,0,-1,i,0
CCOP(=O)(OCC)C(NC(=O)Nc1ccc(C)cc1)C(N)=O (stereo not drawn),+,11,x,x,-1,i,0
CCCc1c(NC(=O)Nc2ccc(F)cc2)cnn1-c1ccccc1,+,-16,-3,3,2,i,0
Cn1c(=O)c2cc(NC(=O)NCc3ccc(F)cc3)ccc2n1C/C=C/c1ccccc1,+,x,x,x,x,+,0
CN1CCN(c2ccccc2/C=C2/C(=O)Nc3ccccc32)CC1,i,-10,-7,0,2,i,83*
Cc1ccccc1NS(=O)(=O)c1ccc(F)cc1,i,3,-4,-7,3,x,x
COc1cc(/C=C2\SC(=S)N(NS(=O)(=O)c3ccccc3)C2=O)cc(OC)c1OC,i,27,0,-1,0,x,x
CC(=O)c1cccc(NCC(=O)N2CCN(S(=O)(=O)c3ccccc3)CC2)c1,i,5,-10,-2,0,x,x
O=C(CN(C(=O)CCC(=O)Nc1nccs1)c1ccc(F)cc1)NCC1CCCO1 (stereo not drawn),i,-9,-8,6,0,x,x
COc1cccc(-c2cc(C(=O)NCc3ccc(Cl)cc3)no2)c1,i,-1,-2,-5,5,i,0
Cc1ccc(C(C(=O)NCc2ccc(F)cc2)N(Cc2ccco2)C(=O)c2snc(C(N)=O)c2N)o1 (stereo not drawn),i,1,-3,-3,-1,x,x
CCC(=S)/C=C1\Sc2ccccc2N1CCCS(=O)(=O)O,i,4,-4,-3,1,i,4
O=[N+]([O-])c1nn(-c2ccc3c(c2)OCCO3)n(O)c1=NCc1ccc(F)cc1,i,-6,-11,-10,-3,x,x
O=C(c1cnccn1)N1CCc2ccccc2C1,i,3,6,4,0,x,x
CCCCCC(=O)N1C[C@@H](O)[C@H](n2cc(-c3ccc(F)cc3)nn2)C[C@@H]1c1ccc(OC)cc1,i,12,x,x,-1,i,1
CCOC(=O)c1ccc(NC(=O)c2nc(S(=O)(=O)Cc3ccccc3)ncc2Cl)cc1,i,30,-6,5,0,x,x
